Measurements published in the antibiotic and cytotoxicity screens of Wong et al. (2023).
About 1,500 (3.8%) of roughly 39,000 compounds were called active. The full list was thinned out, with actives kept by preference.

test system: HSkMC (human skeletal muscle cells); test: cytotoxicity call (relative viability < 0.9); conditions: 10 µM

Row | SMILES | cytotoxicity call
1 | C[C@@H]1CCCCO[C@@H](CN(C)Cc2ccc(C(F)(F)F)cc2)[C@@H](C)CN([C@H](C)CO)C(=O)c2cc(NS(C)(=O)=O)ccc2O1 | inactive
2 | C[C@@H]1CN([C@H](C)CO)C(=O)CCCn2nncc2CO[C@@H]1CN(C)C(=O)Nc1cccc(Oc2ccccn2)c1 | inactive
3 | COc1ccc(NC(=O)N(C)C[C@@H]2Oc3c(NS(C)(=O)=O)cccc3C(=O)N([C@@H](C)CO)C[C@H]2C)cc1 | inactive
4 | COc1ccc(CN(C)C[C@@H]2Oc3ccc(NC(=O)Nc4ccc(C(F)(F)F)cc4)cc3C(=O)N([C@H](C)CO)C[C@@H]2C)cc1 | active
5 | CC(C)NC(=O)Nc1cccc2c1O[C@H](CN(C)Cc1ccc3c(c1)OCO3)[C@@H](C)CN([C@H](C)CO)C2=O | inactive
6 | C[C@H]1CN([C@@H](C)CO)S(=O)(=O)c2ccc(C#CC3(O)CCCC3)cc2O[C@@H]1CN(C)C(=O)Cc1ccncc1 | inactive
7 | Cc1ccc(S(=O)(=O)Nc2ccc3c(c2)CC(=O)N([C@H](C)CO)C[C@H](C)[C@@H](CN(C)Cc2ccc(Oc4ccccc4)cc2)O3)cc1 | inactive
8 | CC(C)NC(=O)Nc1ccc2c(c1)C(=O)N([C@@H](C)CO)C[C@@H](C)[C@@H](CN(C)S(=O)(=O)c1cn(C)cn1)OCCCC[C@H](C)O2 | inactive
9 | C[C@H](CO)N1C[C@H](C)[C@H](CN(C)S(C)(=O)=O)Oc2ccc(NS(=O)(=O)c3ccc(F)cc3)cc2CC1=O | inactive
10 | C[C@@H]1CN([C@H](C)CO)C(=O)c2cc(NC(=O)Nc3ccc(C(F)(F)F)cc3)ccc2O[C@@H](C)CCCCO[C@@H]1CN(C)C(=O)Cc1ccccc1 | active
11 | C[C@@H]1CN([C@@H](C)CO)C(=O)Cc2cc(NC(=O)Nc3ccc(C(F)(F)F)cc3)ccc2O[C@@H]1CN(C)Cc1ccc(-c2ccccc2)cc1 | active
12 | NC(=O)[C@H]1[C@@H]2C(=O)O[C@@H](c3ccccc3)[C@@H](c3ccccc3)N2[C@@H](c2ccccc2OCCO)[C@]12C(=O)Nc1ccc(C#CC3=CCCCC3)cc12 | active
13 | C[C@@H]1CCCCO[C@@H](CN(C)S(=O)(=O)c2ccc(Cl)cc2)[C@H](C)CN([C@@H](C)CO)C(=O)c2cc(NC(=O)Nc3cccc4ccccc34)ccc2O1 | inactive
14 | COCC(=O)Nc1ccc2c(c1)C(=O)N(C)C[C@@H](OC)[C@@H](C)CN(C(=O)Cc1cccnc1)[C@@H](C)CO2 | inactive
15 | C[C@H]1CN([C@@H](C)CO)C(=O)c2cccc(NS(=O)(=O)c3ccc(F)cc3)c2O[C@H]1CN(C)C(=O)Nc1ccc(C(F)(F)F)cc1 | inactive
16 | C[C@@H]1CCCCO[C@@H](CN(C)C(=O)NC2CCCCC2)[C@H](C)CN([C@@H](C)CO)C(=O)c2cc(NC(=O)Nc3ccc(C(F)(F)F)cc3)ccc2O1 | inactive
17 | Cc1ccc(Nc2ncc3c(n2)N(C)C(=O)N(c2cc(NC(=O)c4cccc(C(F)(F)F)c4)ccc2C)C3)cn1 | active
18 | C[C@@H]1CN([C@H](C)CO)C(=O)c2cccc(NC(=O)Nc3cccc4ccccc34)c2O[C@@H]1CN(C)C(=O)Nc1ccc(C(F)(F)F)cc1 | active
19 | Cc1ccc2c(Cl)cc(Cl)c(O)c2n1 | inactive
20 | C[C@@H]1CCCCO[C@@H](CN(C)S(=O)(=O)c2cccs2)[C@H](C)CN([C@@H](C)CO)C(=O)c2cc(NC(=O)CCC(F)(F)F)ccc2O1 | inactive
21 | C[C@H]1CN([C@@H](C)CO)C(=O)c2cc(NC(=O)Nc3ccc4c(c3)OCO4)ccc2O[C@@H]1CN(C)Cc1ccc(C(F)(F)F)cc1 | inactive

Row | SMILES | cytotoxicity call
22 | C[C@@H]1CCCCO[C@@H](CN(C)Cc2ccc(Cl)c(Cl)c2)[C@H](C)CN([C@H](C)CO)C(=O)c2cc(NS(=O)(=O)c3ccc(Cl)cc3)ccc2O1 | active
23 | C[C@@H]1CCCCO[C@@H](CN(C)Cc2ccc(Cl)c(Cl)c2)[C@@H](C)CN([C@H](C)CO)C(=O)c2cc(NC(=O)Cc3ccccc3)ccc2O1 | active
24 | COc1ccc2cc(C(C)C(=O)O)ccc2c1 (stereo unspecified) | inactive
25 | NC(=O)C1CCCN1C(=O)C(Cc1c[nH]cn1)NC(=O)C1CCC(=O)N1 (stereo unspecified) | inactive
26 | C[C@@H]1CN([C@H](C)CO)C(=O)c2cccc(NC(=O)Nc3ccc(C(F)(F)F)cc3)c2O[C@@H]1CN(C)S(=O)(=O)c1ccc(Cl)cc1 | inactive
27 | C[C@H](CO)N1C[C@H](C)[C@@H](CN(C)C(=O)Nc2ccc3c(c2)OCCO3)OCc2cnnn2CCCC1=O | inactive
28 | C[C@@H]1CN([C@@H](C)CO)S(=O)(=O)c2ccc(C#CCN(C)C)cc2O[C@@H]1CN(C)Cc1ccc2c(c1)OCO2 | inactive
29 | Cc1noc(C)c1S(=O)(=O)Nc1ccc2c(c1)C(=O)N([C@@H](C)CO)C[C@H](C)[C@H](CN(C)Cc1ccccc1)O2 | inactive
30 | C[C@@H]1CN([C@@H](C)CO)C(=O)c2cc(NC(=O)C3CC3)ccc2O[C@H]1CN(C)S(=O)(=O)c1ccccc1 | inactive
31 | C[C@H]1CN([C@@H](C)CO)C(=O)c2cccc(NC(=O)Nc3cccc4ccccc34)c2O[C@@H]1CN(C)S(=O)(=O)c1ccc(Cl)cc1 | inactive
32 | C[C@H]1CN([C@@H](C)CO)C(=O)c2cccc(NC(=O)Nc3cccc4ccccc34)c2O[C@H]1CN(C)C(=O)Nc1ccc(F)cc1 | inactive
33 | CN1CCN(C)C1=O | inactive
34 | COc1ccc(S(=O)(=O)Nc2cccc3c2O[C@@H](CN(C)S(=O)(=O)c2cn(C)cn2)[C@H](C)CN([C@H](C)CO)C3=O)cc1 | inactive
35 | C[C@@H]1CN([C@H](C)CO)S(=O)(=O)c2ccc(C#Cc3ccccn3)cc2O[C@H]1CN(C)Cc1ccccc1 | inactive
36 | CC(C)CC#Cc1cnc2c(c1)C(=O)N([C@@H](C)CO)C[C@@H](C)[C@H](CN(C)S(=O)(=O)c1cn(C)cn1)O2 | inactive
37 | COc1ccc(S(=O)(=O)Nc2ccc3c(c2)C(=O)N([C@@H](C)CO)C[C@H](C)[C@@H](CN(C)C(=O)Nc2c(C)noc2C)OCCCC[C@@H](C)O3)cc1 | inactive
38 | COc1ccc(NC(=O)Nc2ccc3c(c2)C(=O)N([C@H](C)CO)C[C@H](C)[C@H](CN(C)C(=O)Nc2ccc(C(F)(F)F)cc2)OCCCC[C@H](C)O3)cc1 | inactive
39 | Cc1noc(C)c1NC(=O)N(C)C[C@@H]1Oc2ncc(C#Cc3ccccc3)cc2C(=O)N([C@H](C)CO)C[C@@H]1C | inactive
40 | COc1ccc(S(=O)(=O)Nc2ccc3c(c2)C(=O)N([C@@H](C)CO)C[C@@H](C)[C@@H](CN(C)Cc2ccc(C(F)(F)F)cc2)OCCCC[C@H](C)O3)cc1 | inactive
41 | CNC(=O)c1ccc(Nc2ncc(C(F)(F)F)c(NCc3nccnc3N(C)S(C)(=O)=O)n2)cc1 | active
42 | CC(C)NC(=O)N(C)C[C@H]1Oc2cc(-c3ccccc3F)ccc2S(=O)(=O)N([C@H](C)CO)C[C@H]1C | inactive
